Source: the supplement of paper PMC10849652
Of roughly 8,800 targets only a part is listed; those with a hit were picked by preference. About 0.5% of all pairs of compound and target were hits.

Tests used:
Test in all cases: log2 fold change, soluble protein after heating vs DMSO (PISA); higher = thermal stabilisation; K562 lysate, 10 uM; active = over 0.2 and 3.5 SD of the protein, either way, in both replicates (recomputed)
[1] = compound: C#Cc1cccc(Nc2ncnc3cc(OCCOC)c(OCCOC)cc23)c1 [erlotinib]
Outline: (§1)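 Soluble protein was defined as the supernatant remaining after 21,000xg for 90 min, following pooling of heated aliquots and adjustment to 0.5% NP-40 at 4°C. Before that, crude K562 extract at 1 mg/mL protein in PBS pH 7.4 with 1 mM MgCl2 was treated with 10 μM compound for 30 min and heated for 3 min across 48°C-58°C. Quantification used TMTpro 16plex LC-MS/MS with channel sums equalised, and values are log-two fold changes in thermal stability relative to solvent controls from duplicates.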

[2] = compound: C/C(=N\NC(=O)C1=CC(=CC=C1)S(=O)(=O)N2CCOCC2)/C3=C(C=CC(=C3)Cl)O
Outline: as §1

[3] = compound: C1=CC(=CC=C1C2=NC3=C(N2)C=C(C=C3)C(=O)N)OC4=CC=C(C=C4)Cl
Outline: as §1

[4] = compound: C1=CC2=C(C=CC(=C2)/C=C\3/C(=O)NC(=NCC4=CC=CS4)S3)N=C1
Outline: as §1

[5] = compound: C1=CC2=NC=CN=C2C=C1/C=C/3\C(=O)NC(=O)S3
Outline: as §1

[6] = compound: C1=CC=C(C=C1)C2=NC(=C(N2)C3=CC=NC=C3)C4=CC(=C(C=C4)Cl)O
Outline: as §1

[7] = compound: C1=CC=C2C(=C1)C3=NNC4=CC=CC(=C43)C2=O
Outline: as §1

[8] = compound: C1CCN(C1)C(=O)NC2=CC=CC(=C2)NC3=NC=C(C(=N3)NCCC4=CN=CN4)Br
Outline: as §1

[9] = compound: C1CN(CCC1(CC2=CC=C(C=C2)Cl)N)C3=NC=NC4=C3C=CN4
Outline: as §1

[10] = compound: C1COCCN1CCN2C3=CC=CC=C3N=C2NC(=O)C4=CC(=CC=C4)[N+](=O)[O-] [IRAK-1-4 Inhibitor I]
Outline: as §1

Measured: log2 fold change

HLCS (UniProt P50747)
Sequence of UniProt P50747 (P50747 whole entry, looked up): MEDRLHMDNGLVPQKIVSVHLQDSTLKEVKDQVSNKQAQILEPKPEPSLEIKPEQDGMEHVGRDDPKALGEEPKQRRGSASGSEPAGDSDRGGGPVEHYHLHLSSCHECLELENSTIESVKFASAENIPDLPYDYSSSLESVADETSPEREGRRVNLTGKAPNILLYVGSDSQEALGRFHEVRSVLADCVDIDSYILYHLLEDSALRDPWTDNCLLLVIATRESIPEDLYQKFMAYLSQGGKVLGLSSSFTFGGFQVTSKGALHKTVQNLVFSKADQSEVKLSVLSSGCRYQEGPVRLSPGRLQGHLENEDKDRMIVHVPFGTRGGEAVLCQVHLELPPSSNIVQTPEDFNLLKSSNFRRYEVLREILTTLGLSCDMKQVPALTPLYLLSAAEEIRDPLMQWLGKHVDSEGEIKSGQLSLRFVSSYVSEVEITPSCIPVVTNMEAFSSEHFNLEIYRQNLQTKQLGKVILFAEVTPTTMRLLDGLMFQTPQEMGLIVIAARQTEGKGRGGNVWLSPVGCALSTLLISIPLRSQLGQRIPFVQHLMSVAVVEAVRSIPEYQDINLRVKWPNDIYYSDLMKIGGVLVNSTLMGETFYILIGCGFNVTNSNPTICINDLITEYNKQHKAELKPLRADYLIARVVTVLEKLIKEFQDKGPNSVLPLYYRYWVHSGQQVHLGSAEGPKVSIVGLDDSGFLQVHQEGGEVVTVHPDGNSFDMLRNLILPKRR
inactive: [1] 0.019 | [2] -0.071 | [3] 0.013 | [4] 0.03 | [5] -0.017 | [6] -0.004 | [7] -0.019 | [8] 0.008 | [9] -0.034 | [10] -0.008

INPP4A (UniProt Q96PE3)
inactive: [1] 0.002 | [2] 0.007 | [3] 0.017 | [4] -0.005 | [5] -0.023 | [6] 0.099 | [7] 0.069 | [8] -0.018 | [9] -0.051 | [10] 0.066

HNRNPL (UniProt P14866)
inactive: [1] 0.054 | [2] 0.073 | [3] 0.022 | [4] -0.007 | [5] 0.013 | [6] 0.033 | [7] -0.041 | [8] -0.017 | [9] -0.003 | [10] 0.014

IGF2BP2 (UniProt Q9Y6M1)
inactive: [1] 0.022 | [2] 0.049 | [3] -0.041 | [4] -0.032 | [5] 0.031 | [6] 0 | [7] -0.08 | [8] -0.023 | [9] 0.051 | [10] -0.022

HSP90AA4P (UniProt Q58FG1)
Sequence of UniProt Q58FG1 (Q58FG1 whole entry, looked up): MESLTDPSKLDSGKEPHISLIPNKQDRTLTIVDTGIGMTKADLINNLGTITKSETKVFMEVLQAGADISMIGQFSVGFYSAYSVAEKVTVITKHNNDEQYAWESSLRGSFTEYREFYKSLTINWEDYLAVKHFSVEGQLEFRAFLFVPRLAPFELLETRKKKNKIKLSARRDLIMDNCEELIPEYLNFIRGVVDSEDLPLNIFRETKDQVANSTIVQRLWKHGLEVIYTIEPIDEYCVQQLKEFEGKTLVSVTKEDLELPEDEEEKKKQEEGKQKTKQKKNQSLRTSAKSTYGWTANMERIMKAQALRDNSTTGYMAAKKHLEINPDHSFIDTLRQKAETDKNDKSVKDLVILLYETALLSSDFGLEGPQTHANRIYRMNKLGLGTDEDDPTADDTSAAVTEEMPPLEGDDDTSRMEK
inactive: [1] -0.064 | [2] 0.994 | [3] 0.097 | [4] 0.018 | [5] -0.129 | [6] 0.023 | [7] -0.003 | [8] -0.032 | [9] -0.09 | [10] 0.081

KHK isoform 2 (UniProt P50053)
inactive: [1] -0.07 | [2] 0.024 | [3] 0.072 | [4] -0.005 | [5] 0.044 | [6] 0.069 | [7] 0.044 | [8] 0.032 | [9] -0.018 | [10] 0.084

HAUS2 (UniProt Q9NVX0)
inactive: [1] 0 | [2] 0.045 | [3] -0.12 | [4] 0.116 | [5] -0.02 | [6] 0.03 | [7] 0.031 | [8] -0.015 | [9] 0.026 | [10] 0.003

HMBOX1 isoform 5 (UniProt Q6NT76)
Sequence of UniProt Q6NT76 (Q6NT76 whole entry, looked up): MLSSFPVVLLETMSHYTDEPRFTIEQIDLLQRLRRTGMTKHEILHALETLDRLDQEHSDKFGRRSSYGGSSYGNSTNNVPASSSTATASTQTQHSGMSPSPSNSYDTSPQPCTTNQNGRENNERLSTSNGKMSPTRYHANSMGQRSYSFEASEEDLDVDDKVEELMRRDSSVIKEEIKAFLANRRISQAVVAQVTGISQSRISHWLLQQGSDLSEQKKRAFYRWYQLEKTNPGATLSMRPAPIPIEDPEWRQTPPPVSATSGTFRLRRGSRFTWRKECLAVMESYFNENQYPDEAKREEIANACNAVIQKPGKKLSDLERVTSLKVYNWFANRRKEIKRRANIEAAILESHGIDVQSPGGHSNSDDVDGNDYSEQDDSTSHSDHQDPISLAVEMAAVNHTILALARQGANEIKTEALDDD
inactive: [1] 0.045 | [2] -0.094 | [3] -0.004 | [4] 0.026 | [5] -0.037 | [6] -0.004 | [7] -0.057 | [8] -0.028 | [9] 0.004 | [10] -0.009

ICAM2 (UniProt P13598)
inactive: [1] 0.004 | [2] -0.022 | [3] 0.023 | [4] -0.029 | [5] -0.01 | [6] -0.011 | [7] 0.021 | [8] 0.032 | [9] 0.005 | [10] 0.061

HEATR6 (UniProt Q6AI08)
inactive: [1] -0.033 | [2] 0.024 | [3] -0.002 | [4] 0.022 | [5] 0.085 | [6] -0.006 | [7] -0.026 | [8] -0.03 | [9] -0.007 | [10] -0.028

GPX4 (UniProt P36969)
Sequence of UniProt P36969 (P36969 whole entry, looked up): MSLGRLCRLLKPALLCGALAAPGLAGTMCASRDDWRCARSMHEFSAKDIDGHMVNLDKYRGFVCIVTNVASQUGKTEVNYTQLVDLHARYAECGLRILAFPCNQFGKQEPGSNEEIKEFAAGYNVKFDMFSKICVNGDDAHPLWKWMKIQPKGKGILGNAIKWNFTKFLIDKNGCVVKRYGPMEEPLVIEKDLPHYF
inactive: [1] 0.02 | [2] 0.051 | [3] -0.037 | [4] -0.016 | [5] 0.04 | [6] -0.029 | [7] -0.06 | [8] 0.024 | [9] 0.021 | [10] 0.012

IARS2 (UniProt Q9NSE4)
Sequence of UniProt Q9NSE4 (Q9NSE4 whole entry, looked up): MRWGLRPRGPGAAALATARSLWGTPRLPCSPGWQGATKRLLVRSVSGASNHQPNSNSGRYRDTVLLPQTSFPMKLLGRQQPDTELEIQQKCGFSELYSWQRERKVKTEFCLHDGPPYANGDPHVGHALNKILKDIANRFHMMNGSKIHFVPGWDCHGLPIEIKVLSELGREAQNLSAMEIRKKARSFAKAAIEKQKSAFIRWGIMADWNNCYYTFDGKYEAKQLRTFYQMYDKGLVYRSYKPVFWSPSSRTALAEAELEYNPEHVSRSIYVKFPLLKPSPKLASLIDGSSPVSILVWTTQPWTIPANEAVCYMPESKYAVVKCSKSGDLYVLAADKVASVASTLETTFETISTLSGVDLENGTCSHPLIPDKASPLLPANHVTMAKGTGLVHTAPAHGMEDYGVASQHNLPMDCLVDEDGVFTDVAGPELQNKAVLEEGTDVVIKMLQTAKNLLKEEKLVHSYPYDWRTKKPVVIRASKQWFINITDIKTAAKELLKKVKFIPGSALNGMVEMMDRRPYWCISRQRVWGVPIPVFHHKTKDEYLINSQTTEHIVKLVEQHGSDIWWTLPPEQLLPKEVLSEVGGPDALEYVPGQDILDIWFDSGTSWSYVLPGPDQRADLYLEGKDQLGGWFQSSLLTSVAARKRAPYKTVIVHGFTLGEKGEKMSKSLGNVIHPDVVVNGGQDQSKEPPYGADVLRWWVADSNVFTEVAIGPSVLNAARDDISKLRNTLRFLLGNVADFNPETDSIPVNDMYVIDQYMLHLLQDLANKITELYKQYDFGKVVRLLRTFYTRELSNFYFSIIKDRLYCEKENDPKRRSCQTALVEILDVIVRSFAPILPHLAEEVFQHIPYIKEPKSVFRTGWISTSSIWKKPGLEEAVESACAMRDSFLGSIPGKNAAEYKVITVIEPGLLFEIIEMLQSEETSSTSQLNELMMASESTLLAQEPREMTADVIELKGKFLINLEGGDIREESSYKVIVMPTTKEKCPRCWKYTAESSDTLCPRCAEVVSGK
inactive: [1] -0.025 | [2] 0.014 | [3] 0.026 | [4] 0.005 | [5] 0.013 | [6] -0.007 | [7] -0.043 | [8] -0.01 | [9] 0.054 | [10] 0.016

HARS (UniProt P12081)
Sequence of UniProt P12081 (P12081 whole entry, looked up): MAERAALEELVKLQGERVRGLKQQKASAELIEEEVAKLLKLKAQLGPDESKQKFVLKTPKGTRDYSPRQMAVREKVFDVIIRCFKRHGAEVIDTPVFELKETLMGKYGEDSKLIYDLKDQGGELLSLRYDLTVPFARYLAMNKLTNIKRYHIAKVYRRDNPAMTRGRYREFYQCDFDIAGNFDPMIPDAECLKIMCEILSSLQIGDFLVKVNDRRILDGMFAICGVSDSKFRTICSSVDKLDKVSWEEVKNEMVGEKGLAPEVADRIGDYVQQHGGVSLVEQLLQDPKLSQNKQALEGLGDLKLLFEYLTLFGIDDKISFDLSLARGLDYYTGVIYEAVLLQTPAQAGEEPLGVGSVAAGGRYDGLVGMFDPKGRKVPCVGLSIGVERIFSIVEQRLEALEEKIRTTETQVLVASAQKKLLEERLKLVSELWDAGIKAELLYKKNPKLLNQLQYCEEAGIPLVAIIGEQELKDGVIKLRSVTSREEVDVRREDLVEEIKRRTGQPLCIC
inactive: [1] -0.034 | [2] 0.006 | [3] -0.002 | [4] 0.021 | [5] -0.036 | [6] -0.005 | [7] 0.019 | [8] -0.016 | [9] 0.001 | [10] -0.002

HADH isoform 2 (UniProt Q16836)
inactive: [1] -0.052 | [2] 0.065 | [3] 0.023 | [4] 0.08 | [5] -0.03 | [6] 0.003 | [7] -0.015 | [8] -0.015 | [9] -0.028 | [10] 0.008

HSPB1 (UniProt P04792)
Sequence of UniProt P04792 (P04792 whole entry, looked up): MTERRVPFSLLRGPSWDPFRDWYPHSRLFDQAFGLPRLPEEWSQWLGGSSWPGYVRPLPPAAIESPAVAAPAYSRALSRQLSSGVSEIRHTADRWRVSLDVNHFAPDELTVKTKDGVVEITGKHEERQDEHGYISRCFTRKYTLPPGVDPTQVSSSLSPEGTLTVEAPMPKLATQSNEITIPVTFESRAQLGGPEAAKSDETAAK
inactive: [1] 0.004 | [2] -0.03 | [3] 0.03 | [4] -0.012 | [5] 0.001 | [6] -0.009 | [7] 0.034 | [8] -0.013 | [9] -0.025 | [10] 0.006

GSTCD (UniProt Q8NEC7)
inactive: [1] 0.041 | [2] -0.017 | [3] -0.037 | [4] 0.033 | [5] -0.027 | [6] 0.012 | [7] -0.021 | [8] -0.028 | [9] 0.005 | [10] -0.055

INTS5 (UniProt Q6P9B9)
inactive: [1] 0.002 | [2] -0.061 | [3] -0.082 | [4] -0.04 | [5] 0.068 | [6] -0.072 | [7] -0.098 | [8] -0.001 | [9] 0.247 | [10] -0.015

HMGCL (UniProt P35914)
inactive: [1] 0.002 | [2] -0.089 | [3] 0.032 | [4] -0.016 | [5] -0.047 | [6] -0.005 | [7] -0.035 | [8] 0.005 | [9] 0.008 | [10] 0.024

KDM5C (UniProt P41229)
Sequence of UniProt P41229 (P41229 whole entry, looked up): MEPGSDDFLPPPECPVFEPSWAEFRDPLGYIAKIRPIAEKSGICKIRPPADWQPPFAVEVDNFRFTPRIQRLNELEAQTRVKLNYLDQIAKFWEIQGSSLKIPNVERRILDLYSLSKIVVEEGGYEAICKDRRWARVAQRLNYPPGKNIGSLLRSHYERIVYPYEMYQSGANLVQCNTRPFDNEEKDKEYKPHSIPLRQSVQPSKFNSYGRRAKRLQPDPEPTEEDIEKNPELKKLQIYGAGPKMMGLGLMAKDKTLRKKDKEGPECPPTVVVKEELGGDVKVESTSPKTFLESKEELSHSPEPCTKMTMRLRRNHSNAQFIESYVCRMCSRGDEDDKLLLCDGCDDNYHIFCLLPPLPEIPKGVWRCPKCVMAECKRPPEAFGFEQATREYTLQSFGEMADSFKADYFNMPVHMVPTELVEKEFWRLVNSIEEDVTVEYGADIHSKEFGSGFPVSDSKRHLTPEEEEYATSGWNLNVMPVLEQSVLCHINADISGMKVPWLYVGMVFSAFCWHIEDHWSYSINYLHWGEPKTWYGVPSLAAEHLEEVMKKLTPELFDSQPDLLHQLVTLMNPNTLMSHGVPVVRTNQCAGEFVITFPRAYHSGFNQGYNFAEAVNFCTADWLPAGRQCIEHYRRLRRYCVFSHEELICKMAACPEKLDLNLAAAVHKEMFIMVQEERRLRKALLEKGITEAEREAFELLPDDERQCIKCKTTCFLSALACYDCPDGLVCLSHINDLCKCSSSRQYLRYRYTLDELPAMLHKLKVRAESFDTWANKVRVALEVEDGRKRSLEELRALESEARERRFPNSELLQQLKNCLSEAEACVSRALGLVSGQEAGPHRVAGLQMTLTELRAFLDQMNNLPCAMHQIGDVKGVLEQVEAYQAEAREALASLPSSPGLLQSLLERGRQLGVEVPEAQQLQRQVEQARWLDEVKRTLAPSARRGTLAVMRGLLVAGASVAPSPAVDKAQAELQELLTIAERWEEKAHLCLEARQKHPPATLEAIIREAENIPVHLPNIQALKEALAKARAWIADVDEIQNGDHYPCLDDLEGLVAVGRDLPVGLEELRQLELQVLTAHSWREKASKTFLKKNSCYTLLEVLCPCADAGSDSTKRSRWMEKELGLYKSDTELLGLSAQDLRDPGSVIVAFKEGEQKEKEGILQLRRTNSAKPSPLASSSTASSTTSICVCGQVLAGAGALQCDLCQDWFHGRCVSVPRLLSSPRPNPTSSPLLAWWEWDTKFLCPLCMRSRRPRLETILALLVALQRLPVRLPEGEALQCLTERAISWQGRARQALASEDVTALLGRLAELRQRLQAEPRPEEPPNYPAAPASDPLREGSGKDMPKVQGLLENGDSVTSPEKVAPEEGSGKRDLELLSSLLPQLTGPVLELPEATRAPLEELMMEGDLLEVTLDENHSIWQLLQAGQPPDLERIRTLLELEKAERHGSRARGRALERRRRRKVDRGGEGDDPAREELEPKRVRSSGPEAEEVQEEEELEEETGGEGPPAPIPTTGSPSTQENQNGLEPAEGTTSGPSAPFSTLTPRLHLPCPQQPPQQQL
inactive: [1] 0.052 | [2] 0.017 | [3] 0.022 | [4] -0.059 | [5] -0.009 | [6] -0.041 | [7] -0.031 | [8] -0.053 | [9] -0.002 | [10] 0.01

H4C1 (UniProt P62805)
inactive: [1] 0.065 | [2] 0.499 | [3] -0.023 | [4] -0.042 | [5] -0.024 | [6] 0.252 | [7] -0.008 | [8] 0.067 | [9] -0.052 | [10] -0.067

IMMT (UniProt Q16891)
inactive: [1] 0.008 | [2] 0.058 | [3] -0.176 | [4] 0.035 | [5] 0.024 | [6] -0.001 | [7] -0.031 | [8] 0.016 | [9] -0.026 | [10] -0.007
